We go through 108 compounds from ChEMBL document CHEMBL1201862, “PubChem BioAssay data set” (2004).

Out of some 400,000 compounds screened, about 2,100 (0.53%) were called active. Another 14% or so got no clear call; they are omitted. How the calls were made is not given here. For the sample, actives were picked, then their nearest neighbours and some compounds at random.

The assay deals with Ataxin-2 (Homo sapiens) (UniProt Q99700). The assay is described as follows: qHTS for Inhibitors of ATXN expression. Format: functional. For orientation: qHTS replaces the single test concentration by a dilution series.
Chain of Ataxin-2 (Homo sapiens) (Q99700 whole entry): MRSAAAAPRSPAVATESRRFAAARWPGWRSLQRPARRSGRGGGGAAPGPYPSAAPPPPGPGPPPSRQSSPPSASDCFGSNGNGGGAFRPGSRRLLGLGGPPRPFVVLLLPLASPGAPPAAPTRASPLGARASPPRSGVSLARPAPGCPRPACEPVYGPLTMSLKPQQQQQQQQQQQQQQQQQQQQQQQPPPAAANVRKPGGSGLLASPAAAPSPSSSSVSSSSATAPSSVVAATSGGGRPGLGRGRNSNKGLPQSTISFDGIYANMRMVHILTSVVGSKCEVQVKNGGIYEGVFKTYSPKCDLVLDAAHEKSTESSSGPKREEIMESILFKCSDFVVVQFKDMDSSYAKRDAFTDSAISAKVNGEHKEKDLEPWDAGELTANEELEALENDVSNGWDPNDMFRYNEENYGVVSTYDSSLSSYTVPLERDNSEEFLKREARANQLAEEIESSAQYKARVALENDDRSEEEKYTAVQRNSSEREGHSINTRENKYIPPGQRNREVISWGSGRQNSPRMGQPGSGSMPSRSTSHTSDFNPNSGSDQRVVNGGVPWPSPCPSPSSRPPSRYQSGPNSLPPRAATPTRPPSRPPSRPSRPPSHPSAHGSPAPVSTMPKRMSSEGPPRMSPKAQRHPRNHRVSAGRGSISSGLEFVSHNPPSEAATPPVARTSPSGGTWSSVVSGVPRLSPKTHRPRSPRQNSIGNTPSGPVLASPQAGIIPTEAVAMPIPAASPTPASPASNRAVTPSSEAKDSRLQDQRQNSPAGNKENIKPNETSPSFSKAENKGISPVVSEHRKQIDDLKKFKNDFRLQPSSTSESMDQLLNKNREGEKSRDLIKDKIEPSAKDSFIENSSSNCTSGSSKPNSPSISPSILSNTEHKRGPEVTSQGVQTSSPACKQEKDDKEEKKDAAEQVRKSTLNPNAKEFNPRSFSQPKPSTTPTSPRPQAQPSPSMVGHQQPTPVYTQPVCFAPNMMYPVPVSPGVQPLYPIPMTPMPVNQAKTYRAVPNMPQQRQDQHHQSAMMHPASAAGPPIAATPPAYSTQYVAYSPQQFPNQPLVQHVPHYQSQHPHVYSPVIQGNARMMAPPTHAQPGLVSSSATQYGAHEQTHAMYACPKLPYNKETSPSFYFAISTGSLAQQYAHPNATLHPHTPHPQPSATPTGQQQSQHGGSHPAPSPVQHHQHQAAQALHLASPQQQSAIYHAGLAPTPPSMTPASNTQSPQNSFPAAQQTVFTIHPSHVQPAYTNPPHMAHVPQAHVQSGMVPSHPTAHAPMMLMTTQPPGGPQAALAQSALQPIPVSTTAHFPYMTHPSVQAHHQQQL
As to `COc1ccc2nc(NCCN=C(S)NCCCN3CCOCC3)c(C#N)cc2c1`, the Potency result is “inactive”.

For the compound `CCCCNc1c(-c2ccc(OC)c(SC(C)CC)c2)nc2cnccn12` (stereo not drawn), the Potency entry is “inactive”.

As to `O=C(O)c1ccccc1-c1ccc(/C=C/c2cc(C(F)(F)F)nc(O)n2)o1`, the Potency entry was “inactive”.

For `CCCCn1c(=N)n(CC(=O)c2ccc(Br)s2)c2ccccc21`, the Potency is 39.8 µM (active).

On to `COc1cc(OC)cc(C(=O)NCCCCNC(=O)c2cc(OC)cc(OC)c2)c1`, for which the Potency entry is “inactive”.

On to `CCOC(=O)c1c(SCC(=O)Nc2nccs2)nc(C)c(C)c1C`, for which the Potency result was “inactive”.

Take `Cc1cccc(N=C(S)N2CCC(C(N)=O)(N3CCCCC3)CC2)c1C`: the Potency result was “inactive”.

As for `O=C(CCCCl)Oc1ccc2cc(-c3ccc4ccccc4n3)c(=O)oc2c1`, the Potency result is “inactive”.

Regarding `Cc1cc(Sc2nc(NC(C)(C)C)nc(N3CCOCC3)n2)nc(Cl)n1`, the Potency entry was “inactive”.

Regarding `Cc1cccc2c(=O)n(C(=O)c3ccccc3)c(N)nc12`, the Potency entry is “inactive”.

Take `COc1cccc(C=C(C(C)=O)C(=O)c2ccccc2)c1`: the Potency is 31.6 µM (active).

As to `CCOC(=O)c1ccc(NC(=O)CC2Nc3ccccc3NC2=O)cc1` (stereo not drawn), the Potency result is “inactive”.

For the compound `CCCn1nc(NC(=O)C(C)C)c2cc3cc(OC)ccc3nc21`, the Potency result is “inactive”.

As to `CCN(CC)c1ccc2c(Cl)cc(=O)oc2c1`, the Potency entry is “inactive”.

For `Cc1ccc(N2C(=O)/C(=C\Nn3cnnc3)c3ccccc3C2=O)cc1`, the Potency entry is “inactive”.

As for `COc1ccc(/C=C2\SC(=S)N(NS(=O)(=O)c3ccccc3)C2=O)c(OC)c1`, the Potency is 39.8 µM (active).

For the compound `CCCCN1C(=O)c2ccc(C(=O)NC3(C)CCS(=O)(=O)C3)cc2C1=O` (stereo not drawn), the Potency result is “inactive”.

As to `Cc1ccc2nc(N3CCN(CCO)CC3)nc(-c3ccccc3)c2c1`, the Potency entry is “inactive”.

Regarding `CC(=O)N1CCc2c(sc3nc(SCC(C)C)n(-c4ccc(C)c(Cl)c4)c(=O)c23)C1`, the Potency is 25.1 µM (active).

As to `N#CC(c1nc2ccccc2nc1N1CCOCC1)S(=O)(=O)c1ccccc1` (stereo not drawn), the Potency entry is “inactive”.

Consider `CCCCCCc1cc2cc(-c3nnc(-c4cc(OC)c(OC)c(OC)c4)o3)c(=O)oc2cc1O`, for which the Potency entry is “inactive”.

Turning to `CCN(CC)CCNS(=O)(=O)c1ccc2c3c(cccc13)C(=O)N2`, the Potency result was “inactive”.

Turning to `O=C(Nc1ccc(Nc2ccncc2)cc1)c1ccc(Nc2ccnc3ccc([N+](=O)[O-])cc23)cc1[N+](=O)[O-]`, the Potency is 39.8 µM (active).

As for `CN(Cc1ccccc1)C(=O)c1ccc(S(=O)(=O)N(C)c2ccccc2)cc1`, the Potency entry is “inactive”.

Turning to `C=CC[C@@H](CC(=O)N(CCO)Cc1ccccc1)C(=O)N[C@@H](COC(=O)[C@H](CC=C)CC(=O)OC(C)(C)C)Cc1c[nH]c2ccccc12`, the Potency is 22.4 µM (active).

With `COCC(C)n1c(SCc2nc(O)c3ccccc3n2)nc2ccccc2c1=O` (stereo not drawn), the Potency entry is “inactive”.

With `COc1cccc(/C=C2\SC(=S)N(CCCC(=O)N3CCCCC3CCO)C2=O)c1` (stereo not drawn), the Potency was 39.8 µM (active).

Regarding `N#Cc1ccccc1NC(=O)CSc1nc(-c2ccccc2)cc(C(F)(F)F)c1C#N`, the Potency result was “inactive”.

As to `NC(=O)c1cc(S(=O)(=O)NCc2ccccc2)cs1`, the Potency entry is “inactive”.

On to `COc1ccc(C(=O)CCN2CCc3cc(OC)c(OC)cc3C2)cc1`, for which the Potency was 26.7 µM (active).

With `CC(=O)NS(=O)(=O)c1ccc(N2C(=O)CC(Sc3nccc(C)n3)C2=O)cc1` (stereo not drawn), the Potency entry is “inactive”.

For `O=C(Cn1c(C(F)(F)F)nc2ccccc21)Nc1ccccc1C(=O)O`, the Potency entry is “inactive”.

Turning to `Sc1nnc(-c2ccco2)n1-c1ccc(Br)cc1`, the Potency result was “inactive”.

As to `O=C(N/N=C/c1ccc(-c2ccc([N+](=O)[O-])cc2)o1)C(O)c1ccccc1` (stereo not drawn), the Potency result was “inactive”.

Turning to `COc1ccc(N2CCN(C(=O)[C@H](C)NC(=O)c3ccccc3Cl)CC2)cc1`, the Potency entry is “inactive”.

As to `CC(C)CCN1C(=O)c2cccc3c(N)ccc(c23)C1=O`, the Potency result is “inactive”.

Regarding `COC(=O)C1=NN(c2ccc(C)cc2)C2C(=O)N(c3ccccc3OC)C(=O)C12` (stereo not drawn), the Potency result is “inactive”.

Regarding `COc1ccccc1C1c2[nH]c3ccccc3c2CCN1Cc1cnc(C)s1` (stereo not drawn), the Potency entry is “inactive”.

As for `CCOc1ccc(N2C(=O)c3[nH]nc(-c4cccs4)c3C2c2cccc(F)c2)cc1` (stereo not drawn), the Potency was 39.8 µM (active).

Turning to `O=C(CCCCCn1c(=S)[nH]c2ccc(N3CCOCC3)cc2c1=O)NCCc1ccccc1`, the Potency entry is “inactive”.

Consider `CCOC(=O)C1=C(C#N)C(C(=O)OCC)c2ncccc21` (stereo not drawn), for which the Potency result was “inactive”.

As for `Clc1cccc(CSc2ccc(-c3ccco3)nn2)c1`, the Potency result is “inactive”.

For the compound `Nc1nnnn1/N=C/c1ccccc1O`, the Potency entry was “inactive”.

Regarding `NC(=O)N/N=C\c1cc(Br)ccc1O`, the Potency entry is “inactive”.

As to `Cc1ccc(C2C=C(c3ccccc3OC(F)F)Nc3ncnn32)cc1` (stereo not drawn), the Potency result was “inactive”.

`Cc1cc(-c2nc3cccnc3s2)ccc1NS(=O)(=O)c1ccc2c(c1)OCCO2`: the Potency result is “inactive”.

On to `COC(=O)c1ccc(C2C(C#N)=C(N)Oc3cc(O)ccc32)cc1` (stereo not drawn), for which the Potency entry is “inactive”.

Turning to `Cc1cc(-c2ccnc(-n3ncc(C(=O)NCC4COCCO4)c3C3CC3)n2)c(C)s1` (stereo not drawn), the Potency result is “inactive”.

Turning to `COc1ccc(OCC(O)CNC(=O)c2c(-c3ccccc3)noc2C)cc1` (stereo not drawn), the Potency result is “inactive”.

Consider `O=C1N/C(=C/c2cccn2-c2ccc(F)cc2)C(=O)N1Cc1ccccc1`, for which the Potency entry was “inactive”.

Take `CCO/C=C1/C(=O)N(c2ccc(OC)cc2)C(=O)c2ccccc21`: the Potency entry was “inactive”.

Turning to `C=CCOc1ccc(/C=N\NC(N)=S)cc1`, the Potency is 22.4 µM (active).

Take `CC(=O)c1sc(NC(=O)CN2C(=O)C3CCCCC3C2=O)nc1-c1ccccc1` (stereo not drawn): the Potency result is “inactive”.

Regarding `O=C(Nc1cc[n+](-c2nc3ccccc3nc2[N-]S(=O)(=O)c2ccc(Cl)cc2)cc1)c1cccs1`, the Potency entry is “inactive”.

As for `CCN(CC)S(=O)(=O)c1ccc2c(c1)N(CC(=O)N1CCN(c3cccc(C)c3)C(C)C1)C(=O)CO2` (stereo not drawn), the Potency is 35.5 µM (active).

For the compound `CCCCCCN1C[C@H](n2cc(-c3ccc(F)cc3)nn2)[C@@H](O)C[C@@H]1c1ccc(C)cc1`, the Potency is 39.8 µM (active).

In the case of `O=C(NCc1cccnc1)/C(=C/c1ccc(-c2ccc(Cl)cc2)o1)S(=O)(=O)c1ccccc1`, the Potency is 35.5 µM (active).

Regarding `CCOc1cccc(/C=N/NC(=O)c2cc(-c3cccn3C)[nH]n2)c1O`, the Potency entry was “inactive”.

For the compound `Cc1ccc(S(=O)(=O)N2C[C@@H](C)[C@]3(C2)[C@H](O)[C@H](OC(=O)Nc2cccs2)C[C@H]2C(=O)N(c4ccccc4)C(=O)[C@H]23)cc1`, the Potency is 35.5 µM (active).

As to `Cc1ccc2nc3c(cc(C(=O)NC4CCCC4)c(=N)n3C(C)C)c(=O)n2c1`, the Potency entry is “inactive”.

For the compound `O=c1c(Cl)cc(Cl)nn1-c1ccccc1`, the Potency is 25.1 µM (active).

Turning to `COc1ccc(Br)cc1C(C[N+](=O)[O-])c1c(N)n(C)c(=O)n(C)c1=O` (stereo not drawn), the Potency was 17.8 µM (active).

`Cc1nc(-c2ccccc2)sc1-c1ccnn1C`: the Potency result was “inactive”.

As to `COc1ccc(Br)cc1CN1CCN(c2ncccn2)CC1`, the Potency entry is “inactive”.

For the compound `CC(=O)Nc1ccc(NC(=O)C(C)OC(=O)/C=C/c2cccs2)cc1` (stereo not drawn), the Potency entry was “inactive”.

As for `O=C(CN(C(=O)c1ccccc1Cl)C1CCCCC1)Nc1ccc(Cl)c([N+](=O)[O-])c1`, the Potency is 35.5 µM (active).

As to `COc1cccc(C(=O)/C=C2\Sc3ccccc3N2C)c1`, the Potency result is “inactive”.

For the compound `CC(=O)Nc1nc2n(n1)C(c1ccc(F)cc1)C=C(c1ccc(Cl)cc1)N2` (stereo not drawn), the Potency result was “inactive”.

For `O=C(O)/C=C\C(=O)Nc1ccc(OC(F)F)cc1`, the Potency entry is “inactive”.

For the compound `COc1ccc(OCCC(=O)NCCN2CCOCC2)cc1`, the Potency result is “inactive”.

Turning to `COc1cc(/C=C2\CC/C(=C\c3cc(OC)c(O)c(OC)c3)C2=O)cc(OC)c1O`, the Potency was 28.2 µM (active).

With `O=C(Oc1c(CN2CCOCC2)cc(Cl)c2cccnc12)c1ccccc1F`, the Potency result was “inactive”.

As to `OC(C#CCN1CCCC1)(c1ccccc1)c1cccnc1` (stereo not drawn), the Potency result is “inactive”.

With `COc1ccc2nc(C)cc(SCC(=O)N/N=C/c3cccc4ccccc34)c2c1`, the Potency is 22.4 µM (active).

Take `CC(C)Cn1nc(NC(=O)c2cccc(Cl)c2)c2cc3ccccc3nc21`: the Potency result is “inactive”.

For the compound `CCOc1ccccc1-c1c2cc(O)c(=O)cc-2oc2cc(O)c(O)cc12`, the Potency is 11.2 µM (active).

Consider `COc1cccc(/C=C/c2nc(C#N)c(N3CCCCCC3)o2)c1`, for which the Potency entry was “inactive”.

Regarding `Cc1ccc(S(=O)(=O)Nc2cccc(N(C)S(C)(=O)=O)c2)cc1[N+](=O)[O-]`, the Potency result is “inactive”.

In the case of `COc1ccc(-c2nc3ccc(C(=O)NCC(OC)OC)cc3nc2-c2ccc(OC)cc2)cc1`, the Potency entry is “inactive”.

Regarding `O=C(CCS(=O)(=O)c1ccc(F)cc1)Nc1nc(-c2ccncc2)cs1`, the Potency was 39.8 µM (active).

For `c1ccc(N2CC3CCc4ccccc4C3=N2)cc1` (stereo not drawn), the Potency result was “inactive”.

Take `COc1cc(OC)nc(Nc2nc(C(N)Cc3ccc(Cl)cc3)cs2)n1` (stereo not drawn): the Potency was 35.5 µM (active).

With `CC1CCCCN1C(=O)COC(=O)c1cc(-c2cccs2)nn1-c1ccccc1` (stereo not drawn), the Potency result was “inactive”.

Take `COc1cc(/C=C2\Oc3cc(O)ccc3C2=O)ccc1O`: the Potency result was “inactive”.

Take `C/C(=N\Nc1nc(C)c(C)s1)c1ccc([N+](=O)[O-])cc1`: the Potency was 37.7 µM (active).

Consider `O=[N+]([O-])c1cc2c(cc1/C=N/n1cnnc1)OCO2`, for which the Potency entry is “inactive”.

As for `CC(C)=CC(=O)N1CCC(N2CCC(C(=O)N3CCOCC3)CC2)CC1`, the Potency entry was “inactive”.

Consider `O=C(O)c1cccc(NC(=O)c2cc3cc(Br)cc(Br)c3oc2=O)c1`, for which the Potency result was “inactive”.

On to `COCCNC(=O)/C(C#N)=C/c1c(N2CCN(C)CC2)nc2ccccn2c1=O`, for which the Potency entry is “inactive”.

Take `CCCCOc1ccc(C(=O)CCN2CCOCC2)cc1`: the Potency is 23.8 µM (active).

`CCOc1ccc(Nc2oc(/C=C/c3cccc(OC)c3)nc2C#N)cc1`: the Potency result was “inactive”.

Consider `Cc1sc(NC(=O)/C=C/c2ccco2)c(C(=O)OC(C)C)c1C`, for which the Potency result is “inactive”.

As to `Cc1ccnc2nc(C(=O)Nc3nnc(-c4ccccc4)o3)nn12`, the Potency entry was “inactive”.

For the compound `CN(C)CCCN1C(=O)c2cccc3c([N+](=O)[O-])ccc(c23)C1=O`, the Potency result was “inactive”.

As for `COc1cnc(-c2ccccc2)nc1Oc1ccc(Cl)cc1C`, the Potency result was “inactive”.

Turning to `Cc1ccc(NC(=O)CSC(C)C(=O)OCc2cc(=O)oc3cc(O)ccc23)cc1` (stereo not drawn), the Potency result is “inactive”.

For the compound `C=C1CC(COc2cc(=O)oc3ccccc23)(c2ccccc2)OC1=O` (stereo not drawn), the Potency was 39.8 µM (active).

`Cc1ccc(C(=O)N/N=C/c2ccc(-c3ccc(Br)cc3[N+](=O)[O-])o2)o1`: the Potency entry was “inactive”.

Turning to `CC(C)C(=O)Nc1ccc(S(=O)(=O)Nc2nccc(/C=C/c3ccccc3)n2)cc1`, the Potency result was “inactive”.

Consider `Nc1cc2c(cc1O)CCCC2`, for which the Potency entry was “inactive”.

In the case of `Cc1onc(-c2c(Cl)cccc2Cl)c1NC(=O)NNc1ccccn1`, the Potency result is “inactive”.

As for `CCc1nonc1NC(=O)COc1cc(C)c(Cl)c(C)c1`, the Potency entry is “inactive”.

Turning to `COc1ccc(C(=O)COC(=O)c2cncc(Br)c2)cc1`, the Potency result is “inactive”.

Regarding `CCOc1ccc2nc(C)cc(Nc3cccc([N+](=O)[O-])c3)c2c1`, the Potency is 39.8 µM (active).

In the case of `COc1ccc(OC)c(CN2CCN(Cc3cc(=O)oc4cc(O)ccc34)CC2)c1`, the Potency entry was “inactive”.

For `COc1ccc(Cc2n[nH]c(=S)n(N)c2=O)cc1`, the Potency entry was “inactive”.

For `CCCCCc1c(-c2cccc(Br)c2)ncn1CCc1ccccc1OC`, the Potency is 39.8 µM (active).

Regarding `COc1cccc(-c2nc(CS(=O)(=O)CC(=O)Nc3cccc(C)c3C)c(C)o2)c1`, the Potency is 7.08 µM (active).
